PubChem BioAssay
The source made the active and inactive calls.

Legend:
[1] = tested on: Human papillomavirus type 1a protein E7 (residues 44-93); assay: HPV1a E7 fragment binders on microarrays, primary screen, biochemical, small-molecule microarray, residues 44-93, 635 nm fluorescence (AID 1108); conditions: small-molecule microarray binding, fluorescence 635 nm; higher = more signal;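 note: E7 fragment applied at 1 µg/mL in TBST for 1 h at 4 C; score combines spot fluorescence with its signal to noise ratio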
[2] = modulators of HCV replicon luciferase signal, primary screen, HCV replication inhibitor project, Huh7 cells, luciferase reporter (AID 1109); conditions: 48 h, higher = more signal;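 note: huh7 hepatoma cells harbouring a luciferase neomycin HCV replicon reporter; luciferase luminescence as measure of HCV replicon replication; test concentration not given here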
[3] = biological target: Left-right determination factor 2 (Homo sapiens) (UniProt O00292); assay: LEFTY2 binders on small-molecule microarrays, primary screen, biochemical, small-molecule microarray, 635 nm fluorescence scan (AID 1110); conditions: LEFTY2 binding, higher = more signal
Left-right determination factor 2 (Homo sapiens), sequence (O00292 whole entry, looked up): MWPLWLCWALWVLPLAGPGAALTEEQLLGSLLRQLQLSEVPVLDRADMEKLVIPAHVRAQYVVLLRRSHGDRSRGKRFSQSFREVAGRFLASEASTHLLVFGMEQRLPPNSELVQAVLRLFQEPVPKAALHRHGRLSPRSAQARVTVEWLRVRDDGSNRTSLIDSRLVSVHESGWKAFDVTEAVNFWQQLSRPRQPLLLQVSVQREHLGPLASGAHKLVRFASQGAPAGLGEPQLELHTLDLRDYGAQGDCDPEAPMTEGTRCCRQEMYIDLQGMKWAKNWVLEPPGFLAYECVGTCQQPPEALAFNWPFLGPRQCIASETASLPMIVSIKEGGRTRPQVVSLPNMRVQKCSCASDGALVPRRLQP

[4] = biological target: Calmodulin-1 (Homo sapiens) (UniProt P0DP23); assay: CALM1 binders on microarrays, EGTA buffer, profiling panel, biochemical, small-molecule microarray, Cy5-labelled CALM1 (AID 1111); conditions: Cy5-CALM1 binding fluorescence, higher = more signal;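 note: labelled calmodulin applied in Tris saline Tween buffer holding calcium plus EGTA and DTT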
[5] = biological target: Calmodulin-1 (Homo sapiens) (UniProt P0DP23); assay: calcium-bound CALM1 binders on microarrays, profiling panel, artefact control for SMM control-protein annotation, biochemical, small-molecule microarray, Cy5-labelled CALM1, plus calcium (AID 1112); conditions: Cy5-CALM1 binding fluorescence, higher = more signal;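 note: score merges spot fluorescence with signal to noise from triplicate slides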
[6] = small-molecule microarray binders of probe aWnt5a, primary screen, biochemical, biotinylated probe, 635/667 nm fluorescence (AID 1113); conditions: higher = more signal;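 note: score merges 667 nm fluorescence intensity with signal-to-noise per printed feature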
[7] = small-molecule microarray binders of probe aShh, primary screen, biochemical, biotinylated probe, 635/667 nm fluorescence (AID 1114); conditions: higher = more signal;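 note: probe is biotin-labelled aShh protein from a stem cell growth factor screen; measures binding of labelled protein to compounds printed on the slide; score merges feature fluorescence at 667 nm with signal-to-noise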
[8] = small-molecule microarray binders of probe aNog, primary screen, biochemical, biotinylated probe, 635/667 nm fluorescence (AID 1115); conditions: higher = more signal;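 note: probe is biotinylated aNog protein used at 0.15 µg/mL for 1 h at 4 C; z-score combines 667 nm fluorescence of each spot with its signal to noise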
[9] = biological target: Torsin-1A-interacting protein 1 (Homo sapiens) (UniProt Q5JTV8); assay: LAP1 binders from COS7 cell lysate, primary screen, small-molecule microarray, 635/667 nm fluorescence (AID 1116); conditions: COS7-hLAP1 lysate binding, 635 nm fluorescence, higher = more signal
Torsin-1A-interacting protein 1 (Homo sapiens), sequence (Q5JTV8 whole entry, looked up): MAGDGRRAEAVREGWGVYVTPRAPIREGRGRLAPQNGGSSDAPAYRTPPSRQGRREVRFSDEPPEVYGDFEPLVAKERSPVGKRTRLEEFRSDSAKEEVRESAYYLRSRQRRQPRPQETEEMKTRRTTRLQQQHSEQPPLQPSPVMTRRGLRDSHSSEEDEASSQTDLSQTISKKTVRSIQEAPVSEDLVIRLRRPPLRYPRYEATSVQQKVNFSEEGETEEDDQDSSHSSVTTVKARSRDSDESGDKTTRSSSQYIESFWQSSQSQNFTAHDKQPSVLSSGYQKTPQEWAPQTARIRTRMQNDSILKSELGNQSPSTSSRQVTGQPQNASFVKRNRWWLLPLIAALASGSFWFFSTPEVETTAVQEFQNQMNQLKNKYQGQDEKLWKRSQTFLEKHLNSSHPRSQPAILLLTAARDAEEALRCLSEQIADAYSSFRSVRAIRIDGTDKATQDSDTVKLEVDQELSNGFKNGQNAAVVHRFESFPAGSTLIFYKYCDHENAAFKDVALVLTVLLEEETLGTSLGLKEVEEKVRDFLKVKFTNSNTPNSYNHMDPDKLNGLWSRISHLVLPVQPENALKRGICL

[10] = biological target: Alpha-bungarotoxin (Bungarus multicinctus) (UniProt P60615); assay: alpha-bungarotoxin binders on microarray, profiling panel, artefact control for SMM control protein annotation, biochemical, small-molecule microarray, Alexa647 label, 635/667 nm fluorescence (AID 1117); conditions: alpha-BTX-A647 binding fluorescence, higher = more signal
Alpha-bungarotoxin (Bungarus multicinctus), sequence (P60615 whole entry, looked up): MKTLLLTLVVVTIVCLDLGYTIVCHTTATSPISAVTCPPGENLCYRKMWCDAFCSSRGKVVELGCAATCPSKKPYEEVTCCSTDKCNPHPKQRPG

Albumin (Bos taurus) = Albumin (Bos taurus) (UniProt P02769); assay: bovine serum albumin binders on microarray, profiling panel, artefact control for SMM control protein annotation, biochemical, small-molecule microarray, Alexa647 label, 635/667 nm fluorescence (AID 1118); conditions: BSA-A647 binding, fluorescence 635 nm, higher = more signal;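 note: score merges 667 nm emission intensity and signal-to-noise per printed compound spot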
Albumin (Bos taurus), sequence (P02769 whole entry, looked up): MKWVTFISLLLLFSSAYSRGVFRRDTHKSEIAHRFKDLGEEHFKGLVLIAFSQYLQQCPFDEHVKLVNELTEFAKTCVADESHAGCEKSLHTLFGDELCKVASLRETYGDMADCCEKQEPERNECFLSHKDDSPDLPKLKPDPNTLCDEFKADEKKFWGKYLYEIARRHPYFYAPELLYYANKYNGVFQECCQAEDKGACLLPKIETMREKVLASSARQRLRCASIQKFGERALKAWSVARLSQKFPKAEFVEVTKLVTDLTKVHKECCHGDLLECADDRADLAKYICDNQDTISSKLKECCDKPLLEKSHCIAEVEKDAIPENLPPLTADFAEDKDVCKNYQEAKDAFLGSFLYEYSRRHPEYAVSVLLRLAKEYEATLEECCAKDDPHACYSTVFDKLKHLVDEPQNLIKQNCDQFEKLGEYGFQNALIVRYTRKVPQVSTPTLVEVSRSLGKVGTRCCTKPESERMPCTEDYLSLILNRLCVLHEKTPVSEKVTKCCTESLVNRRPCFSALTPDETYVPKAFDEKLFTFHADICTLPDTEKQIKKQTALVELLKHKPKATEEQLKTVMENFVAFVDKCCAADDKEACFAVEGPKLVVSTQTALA

[11] = small-molecule microarray binders of probe aXIP, primary screen, biochemical, NeuroSMM set, 635/667 nm fluorescence (AID 1119); conditions: higher = more signal, called active from +8 up or from −8 down;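 note: probe is the protein aXip251-270 applied at 1 µg/mL to compound-printed slides; binding of probe to printed compounds measured as 667 nm fluorescence plus signal to noise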
[12] = small-molecule binders of probe aNOTCH3, primary screen, biochemical, small-molecule microarray, 635/667 nm fluorescence (AID 1120); conditions: higher = more signal;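 note: probe is a biotin-tagged antibody raised against NOTCH3 rather than NOTCH3 protein; score merges spot fluorescence near 667 nm with spot signal to noise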
[13] = small-molecule binders of probe aNOTCH2, primary screen, biochemical, small-molecule microarray, 635/667 nm fluorescence (AID 1121); conditions: higher = more signal;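 note: score merges feature fluorescence read at 667 nm with its signal to noise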
[14] = biological target: Carbonic anhydrase 2 (Homo sapiens) (UniProt P00918); assay: CAII small-molecule binders, profiling panel, biochemical, small-molecule microarray, Alexa647-labelled CAII (AID 1122); conditions: CAII-A647 binding fluorescence, higher = more signal
[15] = COS7 lysate on small-molecule microarray, probe aHis, 635 nm (AID 1123); conditions: COS7 cell lysate, fluorescence, higher = more signal;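 note: z-score combines 667nm fluorescence intensity with signal-to-noise per printed compound spot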
[16] = compound binding in COS7 lysate, probe aLAP1, primary screen, cell lysate, small-molecule microarray (AID 1124); conditions: probe aLAP1, fluorescence, higher = more signal;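 note: lysate comes from COS7 cells expressing LAP1 and is applied at 0.3 µg/mL; score merges spot fluorescence near 667 nm with signal-to-noise over triplicate slides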
Sam68 (KHDRBS1) = assay: Sam68 small-molecule binders, primary screen, biochemical, small-molecule microarray, 635 nm fluorescence (AID 1125); conditions: small-molecule microarray binding, higher = more signal;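 note: score merges 667 nm channel intensity with signal to noise over triplicate slides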
[17] = tested on: Chordin-like protein 2 (CHRDL2); assay: CHRDL2 small-molecule binders, primary screen, biochemical, small-molecule microarray, 635 nm fluorescence (AID 1126); conditions: small-molecule microarray binding, fluorescence 635 nm; higher = more signal;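 note: printed compound slides probed with Chrdl2 protein at 4 µg/mL for 1 h at 4 C; score merges 667 nm emission intensity with signal to noise over three replicate slides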
[18] = biological target: Concanavalin-A (Canavalia ensiformis) (UniProt P02866); assay: ConA small-molecule binders, primary screen, artefact control for SMM control protein annotation, biochemical, small-molecule microarray, Alexa647 label, 635 nm (AID 1127); conditions: ConA-A647 binding fluorescence, higher = more signal;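 note: z combines 667 nm emission intensity with signal-to-noise across three replicate slides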
Concanavalin-A (Canavalia ensiformis), sequence (P02866 whole entry, looked up): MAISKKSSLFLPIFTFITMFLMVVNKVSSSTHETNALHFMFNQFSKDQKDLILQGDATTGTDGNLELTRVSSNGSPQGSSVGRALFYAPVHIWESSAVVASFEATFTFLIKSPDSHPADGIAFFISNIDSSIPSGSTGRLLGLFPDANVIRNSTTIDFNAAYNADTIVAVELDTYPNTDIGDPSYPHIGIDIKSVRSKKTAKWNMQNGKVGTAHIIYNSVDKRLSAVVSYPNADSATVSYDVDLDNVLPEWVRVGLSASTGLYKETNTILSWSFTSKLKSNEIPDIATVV

| SMILES | composite z-score [1] | z-score [2] | composite z-score [3] | composite z-score [4] | composite z-score [5] | composite z-score [6] | composite z-score [7] | composite z-score [8] | composite z-score [9] | composite z-score [10] | composite z-score (Albumin (Bos taurus)) | composite Z-score [11] | composite z-score [12] | composite z-score [13] | composite z-score [14] | composite z-score [15] | composite z-score [16] | composite z-score (Sam68 (KHDRBS1)) | composite z-score [17] | composite z-score [18] |
| --- | --- | --- | --- | --- | --- | --- | --- | --- | --- | --- | --- | --- | --- | --- | --- | --- | --- | --- | --- | --- |
| COc1ccc(C(O)C2C=CC3C(=O)N(C)C(=O)C3N2Nc2ccc([N+](=O)[O-])cc2[N+](=O)[O-])cc1OCc1ccccc1 (stereo not given) | 1.39 | 0.714 | -0.0506 | 0.211 | -0.0482 | 0.112 | 0.28 | 1.38 | 0.527 | 1.5 | 0.747 | -0.213 (inactive) | 0.583 | 0.29 | 0.633 | 2.36 | 0.53 | 1.32 | -0.599 | 0.892 |
| CN(C)CCCNC(=O)[C@@H]1c2ccccc2C(=O)N(C2Cc3ccccc3C2)[C@H]1c1ccc(CO)cc1 | 1.1 | -1.9 | -0.625 | -0.0693 | -0.875 | 0.0436 | 0.0766 | 0.467 | 0.814 | 0.438 | 0.274 | 0.0516 (inactive) | -0.45 | 0.197 | 0.505 | 0.132 | 0.682 | 1.3 | -0.0701 | 0.491 |
| C=C(/C(=C/C[C@H](OC(=O)c1ccncc1)c1ccccc1OCCO)c1cc(C(=O)OC)ccc1OC)C(C)C | 1.03 | -2.96 | 0.255 | -0.23 | -0.587 | 0.132 | 0.0639 | -0.194 | 0.0538 | 1.42 | 0.407 | -0.104 (inactive) | -0.0288 | -0.102 | 0.453 | 0.537 | -0.0576 | 1.06 | 0.33 | 0.737 |
| C=CCN1C(=O)[C@]2(O[C@H](CCn3cc([C@H](O)c4ccccc4)nn3)[C@@H]([Si](C)(C)c3ccc(OC)cc3)[C@@H]2C)c2cc(N3C(=O)c4cccc5cccc3c45)ccc21 | 0.87 | -4.4 | -0.744 | 0.313 | -0.58 | -0.156 | -0.0769 | -0.0809 | 0.404 | 1.39 | 0.626 | 0.783 (inactive) | -0.141 | -0.126 | 0.522 | 0.515 | 0.389 | 0.598 | -0.693 | 0.471 |
| CC(=O)c1ccc(C(O)C2C=CC3C(=O)NC(=O)C3N2Nc2ccc(Cl)cc2Cl)cc1 (stereo not given) | 0.18 | -0.38 | -0.16 | 0.594 | 0.468 | -0.0161 | 0.522 | 1.25 | 0.0338 | 0.186 | 0.843 | 0.0186 (inactive) | -0.0151 | -0.0097 | 0.759 | 2.15 | -0.227 | -0.0077 | 0.0823 | -0.185 |
| C[C@@H](OCc1ccccc1)C1NC(=O)[C@@]23C(=O)N[C@@H](Cc4ccccc4)C2[C@H](C)[C@@]2(C)O[C@H]2C3/C=C/C/C=C\CNC(=O)[C@H](Cc2ccccc2)NC1=O (stereo not given in full) | -0.677 | -0.963 | 0.226 | -0.629 | -1.15 | -0.035 | -0.304 | -0.289 | 0.252 | -0.753 | 0.126 | 0.069 (inactive) | -0.0026 | -0.153 | 0.618 | 0.332 | -0.149 | -0.24 | 0.665 | -0.052 |
| Cc1ccc(F)cc1S(=O)(=O)N[C@@H]1CCN(Cc2ccc3c(c2)OCO3)C1 | -0.28 | -1.98 | 0.198 | -0.786 | -0.997 | -0.176 | -0.0626 | -0.12 | 0.636 | 0.445 | 0.167 | -0.0662 (inactive) | -0.129 | -0.147 | 0.0085 | -0.702 | 0.0521 | -0.148 | 0.0213 | -0.319 |
